From the supplement of paper PMC9588786 come the findings set out here.

± gives the standard deviation of the averaged measurements.
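Further: viability read as CCK-8 absorbance at 450 nm in cells co-exposed to the GPX4 inhibitor RSL3, relative to a 0.01% DMSO vehicle control.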

This assay concerns HT-1080. Kind of assay: relative cell viability with RSL3 co-treatment (fraction of control); higher = stronger protection from RSL3-induced ferroptosis (higher viability). The following applies: 10 µM.
With `CS(=O)(=O)c1ccc(-c2cnc(N)c(C(=O)Nc3ccccc3)n2)cc1`, the relative cell viability turned out to be 0.713 ± 0.05.
As for `CC(C)(C#N)c1ccc(N2C(=O)OCc3cnc4ccc(-c5cnc6ccccc6c5)cc4c32)cc1`, the relative cell viability turned out to be 0.45 ± 0.18.
To `CCCCCCCCCCCCCCCCCCOP(=O)([O-])OC1CC[N+](C)(C)CC1` [Perifosine (KRX-0401)] belongs 0.463 ± 0.18; to `COCCOc1ccc2c(c1)ncn2-c1ccc2cccc(N3CCC(N)CC3)c2n1`, 0.82 ± 0.056; to `Cc1nc(NC(=O)N2CCC[C@H]2C(N)=O)sc1-c1ccnc(C(C)(C)C(F)(F)F)c1` [Alpelisib (BYL719)], 0.827 ± 0.015.
Take `CN1CCC(CNc2ccc3ncc(-c4cccc(OC(F)(F)F)c4)n3n2)CC1` [SGI-1776 free base]: the relative cell viability amounted to 0.507 ± 0.16.
To `CC1(COc2ccc3c(c2)ncn3-c2ccc3cccc(N4CCC(N)CC4)c3n2)COC1` belongs 0.683 ± 0.27.
On to `C=CC(=O)Nc1cccc(Nc2nc(Nc3ccc(OCCOC)cc3)ncc2F)c1`, for which the relative cell viability worked out at 0.563 ± 0.078.
Take `N#CC(=C(/N)Sc1ccccc1N)/C(C#N)=C(\N)Sc1ccccc1N`: the relative cell viability is 0.84 ± 0.017.
As to `CC(C)(O)CC(=O)NCCn1ccc2ncnc(Nc3ccc(Oc4cccc(C(F)(F)F)c4)c(Cl)c3)c21`, the relative cell viability stood at 0.567 ± 0.04.
Consider `OCCn1cc(-c2cnc3nnn(Cc4ccc5ncccc5c4)c3n2)cn1`, for which the relative cell viability was determined as 0.813 ± 0.09.
Take `O=C(c1ccc(Nc2nccc(-c3cc4ccccc4s3)n2)cc1)N1CCC(N2CCCC2)CC1` [IKK-16 (IKK Inhibitor VII)]: the relative cell viability amounted to 0.277 ± 0.038.
To `Cc1cc(Nc2cc(N3CCN(C)CC3)nc(Sc3ccc(NC(=O)C4CC4)cc3)n2)n[nH]1` [Tozasertib (VX-680, MK-0457)] belongs 0.71 ± 0.01.
As to `O=C(c1ccc(F)c(F)c1Nc1ccc(I)cc1F)N1CC(O)([C@@H]2CCCCN2)C1` [Cobimetinib (GDC-0973, RG7420)], the relative cell viability amounted to 0.797 ± 0.032.
As for `CC1=C(C(=O)Nc2cc3cn[nH]c3cc2F)C(c2ccc(C(F)(F)F)cc2)CC(=O)N1` (stereo not drawn), the relative cell viability is 0.883 ± 0.084.
As for `O=C(/C=C/c1ccc(O)c(O)c1)c1ccc(O)cc1O` [Butein], the relative cell viability came to 0.74 ± 0.075.
The figure for `CCn1c(-c2nonc2N)nc2c(C#CC(C)(C)O)ncc(OC[C@H]3CCCNC3)c21` is 0.563 ± 0.18; for `C#Cc1cccc(Nc2ncnc3cc(OC)c(OCCCCCCC(=O)NO)cc23)c1` it is 0.793 ± 0.046; for `Cc1ccc(C(=O)Nc2ccc(CN3CCN(C)CC3)c(C(F)(F)F)c2)cc1C#Cc1cnc2[nH]ncc2c1` [GZD824 Dimesylate] it is 0.553 ± 0.031.
In the case of `Clc1ccc(Nc2nnc(Cc3ccncc3)c3ccccc23)cc1` [Vatalanib (PTK787) 2HCl], the relative cell viability turned out to be 0.827 ± 0.047.
Regarding `COc1cccc(-n2c(=O)[nH]c3cc(Cl)n(-c4ccc(-c5cccc(OC)c5O)cc4)c3c2=O)c1`, the relative cell viability was determined as 0.807 ± 0.081.
The figure for `Cc1ccc(Nc2nccc(N(C)c3ccc4c(C)n(C)nc4c3)n2)cc1S(N)(=O)=O` [Pazopanib] is 0.71 ± 0.12; for `Cc1ccc(NC(=O)c2cccc(N(C)C)c2)cc1NC(=O)c1ccc(O)cc1` it is 0.587 ± 0.15.
As for `C=CC(=O)Nc1cccc(Sc2nc(Nc3ccc(N4CCN(C)CC4)cc3)ncc2Cl)c1`, the relative cell viability was 0.423 ± 0.035.
The figure for `O=C(NCCCNc1nc(Nc2cccc(NC(=O)N3CCCC3)c2)ncc1I)c1cccs1` is 0.657 ± 0.011; for `Nc1cccc(S(=O)(=O)N2CCCN(S(=O)(=O)c3ccc4c(c3)OCCO4)CC2)c1` it is 0.767 ± 0.049.
To `CC[C@@H]1C(=O)N(C)c2cnc(Nc3ccc(C(=O)N[C@H]4CC[C@H](N5CCN(CC6CC6)CC5)CC4)cc3OC)nc2N1C(C)C` [Volasertib (BI 6727)] belongs 0.397 ± 0.15.
As to `COc1ccc(CNC(=O)Nc2ncc([N+](=O)[O-])s2)cc1`, the relative cell viability was 0.45 ± 0.03.
As to `C[C@H](Nc1ncnc2nc[nH]c12)c1cc2cccc(Cl)c2c(=O)n1-c1ccccc1` [Duvelisib (IPI-145, INK1197)], the relative cell viability was found to be 0.717 ± 0.025.
The figure for `O=C(NOCC1CC1)c1ccc(F)c(F)c1Nc1ccc(I)cc1Cl` is 0.693 ± 0.2; for `CCC[C@H](NC(=O)/C(C#N)=C/c1cccc(Br)n1)c1ccccc1` [Degrasyn (WP1130)] it is 0.793 ± 0.064; for `Cc1cc(F)c(Nc2ncnc3cc(OCc4ccccc4)ccc23)cc1O` it is 0.797 ± 0.021.
The figure for `Cn1cnc2c(F)c(Nc3ccc(Br)cc3F)c(C(=O)NOCCO)cc21` is 0.827 ± 0.097; for `NC(=O)c1ccc(N(C(N)=O)c2c(F)cccc2F)nc1-c1ccc(F)cc1F` it is 0.733 ± 0.042.
For the compound `Cc1nc(Nc2ncc(C(=O)Nc3c(C)cccc3Cl)s2)cc(N2CCN(CCO)CC2)n1` [Dasatinib], the relative cell viability was 0.553 ± 0.091.
Regarding `O=C(NCCO)c1cccc(-c2cc(Nc3ccc(OC(F)(F)F)cc3)ncn2)c1`, the relative cell viability was 0.713 ± 0.13.
To `COc1ccc(COc2cc3oc(=O)c4cc(C(C)O)ccc4c3cc2OC)cc1` (stereo not drawn) [Palomid 529 (P529)] belongs 0.537 ± 0.2; to `Cc1cc(Nc2nc(N[C@@H](C)c3ncc(F)cn3)ncc2Cl)[nH]n1`, 0.597 ± 0.12.
